# Where “and” joins values, the source holds several entries; their conditions need not be identical. Equal values may be shown once. Calls of active or inactive are those of the source.
# How the values were obtained:
# [1] = A549 cell viability effects, profiling panel, calcein-AM fluorescence, 48 h, basal (AID 1162); settings: higher = more signal
# [2] = adipocyte viability effects, profiling panel, cell-based, 3T3-L1 adipocytes, calcein-AM fluorescence, 48 h, basal (AID 1163); settings: 3T3-L1 adipocytes viability, higher = more signal
# [3] = HepG2 cell viability effects, profiling panel, calcein-AM fluorescence, 48 h, basal (AID 1164); settings: higher = more signal
# [4] = MM1S cell viability effects, profiling panel, calcein-AM fluorescence, 48 h, basal (AID 1165); settings: higher = more signal;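 note: viability of MM1S multiple myeloma cells under basal unstimulated conditions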
# [5] = basal RPMI8226 viability, no added stimulus, profiling panel, cell-based, calcein-AM fluorescence, 48 h, PK04 Diversity Set (AID 1166); settings: RPMI8226 myeloma viability, higher = more signal;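 note: cells grown under basal conditions without added stimulus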
# [6] = basal HepG2 mitochondrial membrane potential changes, profiling panel, cell-based, JC-1 fluorescence, 24 h, 100 nL compound (AID 1167); settings: higher = more signal
# [7] = basal 3T3-L1 adipocyte mitochondrial potential changes, profiling panel, cell-based, JC-1 fluorescence, 3T3-L1 adipocytes, 24 h, 100 nL compound (AID 1168); settings: JC-1 mitochondrial fluorescence, higher = more signal, called active from +8 up or from −8 down
# [8] = basal RPMI8226 mitochondrial membrane potential changes, profiling panel, cell-based, JC-1 fluorescence, 24 h, 100 nL compound (AID 1169); settings: RPMI8226 myeloma, JC-1 mitochondrial potential fluorescence, higher = more signal
# [9] = basal MM1S mitochondrial membrane potential changes, profiling panel, cell-based, JC-1 fluorescence, 24 h, 100 nL compound (AID 1170); settings: higher = more signal
# [10] = A549 lung cancer cell viability effects, profiling panel, resazurin fluorescence, 24 h, PK04 Diversity Set (AID 1171); settings: higher = more signal, called active from +8 up or from −8 down
# Note: test concentration not given here.
SMILES,z-score [1],z-score [2],z-score [3],z-score [4],z-score [5],z-score [6],z-score [7],z-score [8],z-score [9],z-score [10]
O=C1C[C@]2(c3ccc([N+](=O)[O-])cc3)C(=O)N(Cc3ccccc3)c3cc(CO)ccc3[C@H]2N1C1CCCCC1,-0.8 and 0.627,0.43 and 1.53,-1.3 and 0.0974,-0.514 and -2.14,-0.684 and -2.65,-0.236 and 0.352,-0.0101 (inactive) and -0.0655 (inactive),-0.469 and -0.544,-0.152 and -0.189,0.466 (inactive) and -0.352 (inactive)
C=CCN(C(=O)C(c1cccs1)N(C(=O)/C=C\C(=O)O)c1c(Cl)cccc1CO)c1ccc(OC)cc1 (stereo not given),1.15 and 1.21,0.111 and 0.112,0.24 and 0.365,1.51 and -0.996,0.844 and 0.57,0.601 and -1.19,0.418 (inactive) and 0.623 (inactive),-0.74 and -0.0886,1.4 and -0.173,0.747 (inactive) and -0.246 (inactive)
C=CCN(Cc1ccccc1)C(=O)C(c1cccs1)N(C(=O)/C=C\C(=O)O)c1ccc(CCO)cc1 (stereo not given),-0.636 and -0.0917,0.0605 and -0.16,0.391 and 0.373,1.49 and 1.81,0.586 and 0.894,1.26 and 0.706,0.645 (inactive) and 1.1 (inactive),0.648 and 0.272,-1.19 and -0.751,-0.29 (inactive) and -0.14 (inactive)
CCN1C(=O)[C@H]2[C@H]3[C@H](O)[C@H](O)CC(=NNC(=O)OCc4ccc(OC)cc4)[C@H]3CC[C@H]2C1=O,0.173,-0.402,1.33,0.436,-0.261,0.385,-0.596 (inactive),-0.236,-0.00926,-0.947 (inactive)
CCCCN1CC=CC23O[C@@H]4C=CCCOC(=O)C4[C@H]2C(=O)N(C(C)CO)[C@@H]3C1=O (stereo not given in full),-0.301 and -0.336,-0.457 and -0.57,-0.469 and -0.612,1.07 and 0.893,-0.736 and -0.717,-0.494 and -0.753,-0.433 (inactive) and -0.828 (inactive),-0.129 and 0.0982,-0.686 and -0.347,0.237 (inactive) and -0.595 (inactive)
C[C@@H](ON=C1[C@H]2CCn3c(=O)n(-c4ccccc4)c(=O)n3[C@H]2[C@H](O)[C@@H]2O[C@H]12)c1cn([C@H](CO)Cc2ccccc2)nn1,0.158,-0.002,0.567,-0.463,-0.259,-0.998,0.31 (inactive),-0.334,-0.00977,-0.847 (inactive)
C[C@@H]1CC[C@@H](C(=O)O)N[C@H]1c1ccc(-c2ccco2)cc1,1.11,-0.396,0.229,0.617,0.404,1.49,0.309 (inactive),-0.636,0.496,0.115 (inactive)
C#CCN1C(/C=C/c2ccccc2)C(=O)OC[C@H]1c1ccccc1 (stereo not given in full),-0.002 and -0.112,1.74 and 0.227,-0.0288 and -0.167,-0.0906 and -0.0281,-0.712 and -1.8,1.04 and 0.221,1.37 (inactive) and 0.0383 (inactive),-0.749 and 0.481,-0.328 and -1.12,-0.925 (inactive) and 1.15 (inactive)
C=C[C@@H](OC)[C@H](O)c1ccc(O)c(F)c1,0.29 and -0.115,-0.625 and 0.478,-0.232 and 0.531,0.204 and 0.115,0.296 and 1.08,-0.242 and 0.559,0.0698 (inactive) and -0.132 (inactive),0.498 and -0.363,0.724 and -0.819,-0.0191 (inactive) and -0.71 (inactive)
COC(=O)C1=C(C)N(Cc2ccccc2)C2=C3C(=O)N(C)C(=O)[C@@H]3[C@@](O)(C(=O)OC)C(=O)N2[C@@H]1c1ccccc1,0.77 and 0.914,-0.159 and 0.143,0.215 and 1.05,-0.607 and -0.213,0.0606 and 0.359,0.981 and 0.11,-0.531 (inactive) and 0.96 (inactive),0.134 and -0.542,0.739 and 0.467,1.18 (inactive) and -1.08 (inactive)
CCOC(=O)[C@H](CC(C)C)NC(=O)CCC1CC(OC(=O)NCc2cccc3ccccc23)CC2(CCCC(COC(=O)NCc3ccccc3)O2)O1 (stereo not given in full),0.531,-0.172,-0.435,0.184,0.0523,2.45,0.472 (inactive),0.0897,-0.717,0.586 (inactive)
CCOC(=O)C[C@H]1[C@H](OC(=O)c2ccccc2-c2ccccc2)[C@@H](NC(=O)c2ccccc2)c2cc(OCCCO)ccc2N1C(=O)c1ccc2ccccc2n1,0.916 and -0.393,0.804 and -0.0181,0.694 and 1.01,0.175 and -1.55,-0.749 and -0.483,0.733 and 1.5,0.408 (inactive) and 0.209 (inactive),-1.08 and 0.127,-0.627 and 0.14,0.65 (inactive) and 0.579 (inactive)
COc1ccc(O[C@H]2C=C[C@@H](c3ccccc3)O[C@@H]2COC(=O)CCC(C)=NO[C@H](C)c2cn([C@H](CO)Cc3ccccc3)nn2)cc1,-0.748 and -0.352,0.498 and 0.0533,-1.06 and -0.619,-0.764 and -2.3,-2.54 and -1.69,-0.796 and -0.898,-2.62 (inactive) and -0.634 (inactive),0.0444 and -0.196,-0.704 and 0.182,0.385 (inactive) and 0.277 (inactive)
C=CCN(Cc1ccccc1)C(=O)C1N(c2c(Cl)cccc2CO)C(=O)C2C(C(=O)O)C3C=CC21O3 (stereo not given),1.45 and -0.228,0.38 and 0.802,1.07 and 0.0456,2.15 and 0.815,0.381 and -0.937,0.992 and -1.25,1.53 (inactive) and -0.0316 (inactive),-0.817 and -0.0516,1.03 and 0.278,2.19 (inactive) and -0.851 (inactive)
